# TDP1 cell CPT: qHTS for Inhibitors of human tyrosyl-DNA phosphodiesterase 1 (TDP1): qHTS in cells in presence of CPT; chicken DT40 Tdp1-/-;hTDP1 cells + 20 nM CPT, ATP luminescence, 48 h; hit rate 12% among 420,000; Potency, µM (titrated, usually from 46.2 µM), for the others: at the highest dose activity change, negative = growth inhibition, hits mostly inhibitors; also: potency is read from the fitted curve at half-maximal effect; nearly all actives have a fitted effect of over 55% in size
#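 Chicken DT40 Tdp1-/- cells stably complemented with human TDP1 were seeded at 400 cells/well in medium containing 20 nM camptothecin, exposed to pin-transferred compounds, and grown at 37 °C for at least 48 hr. Viability was read as ATP luminescence.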
# CtBP-E1A inh: qHTS Assay for Inhibitors of the CtBP/E1A Interaction. CtBP / adenovirus E1A interaction (AlphaScreen). AlphaScreen GST-E1A/His-CtBP binding, 1536-well; stronger effect = lower value. activity change, % (concentration not given with the values). hit rate 0.49% among 340,000. AID 651724, 2012; in the data active = activity change below about -65%; inconclusive = mostly about -30% to -63%
#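 AlphaScreen with 125 nM GST-E1A and 125 nM His-CtBP (5X stocks) in Tris pH 8.0, 300 mM NaCl, BSA, Tween 20, TCEP. Compounds preincubated 2 h at 37 deg C, then glutathione donor/nickel acceptor beads added for 1 h at 37 deg C in dark.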
# TDP1 block: qHTS Assay for Inhibitors of Tyrosyl-DNA Phosphodiesterase (TDP1); recombinant TDP1, AlphaScreen DNA substrate cleavage; Tyrosyl-DNA phosphodiesterase 1 (Homo sapiens), Q9NUW8; hit rate 0.28% among 350,000; Potency, µM (titrated, usually from 130 µM), inactives show top-dose activity change, negative = inhibition, actives largely listed as inhibitors; AID 485290, 2010; also: potency is read from the fitted curve at half-maximal effect; nearly all actives have a fitted effect of over 40% in size
#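 Recombinant human Tdp1 (E. coli-expressed, 1 nM final) preincubated with compounds 15 min at room temperature, then 5'-biotin/3'-phosphotyrosine-FITC DNA substrate (15 nM final) added for 5 min. AlphaScreen beads (10 ug/ml final) added 10 min; cleavage lowers signal.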
# Six1-Eya2 inh: qHTS Assay for Inhibitors of the Six1/Eya2 Interaction. activity change, % (concentration not given with the values). AID 651725, 2012. AlphaScreen GST-Six1/His-Eya2 binding, biochemical; stronger effect = lower value. Homeobox protein SIX1 (Homo sapiens) + Protein phosphatase EYA2 (Homo sapiens), …. hit rate 0.56% among 360,000; in the data active = activity change below about -65%; inconclusive = mostly about -30% to -63%
# Target sequence (O00167 whole entry, looked up): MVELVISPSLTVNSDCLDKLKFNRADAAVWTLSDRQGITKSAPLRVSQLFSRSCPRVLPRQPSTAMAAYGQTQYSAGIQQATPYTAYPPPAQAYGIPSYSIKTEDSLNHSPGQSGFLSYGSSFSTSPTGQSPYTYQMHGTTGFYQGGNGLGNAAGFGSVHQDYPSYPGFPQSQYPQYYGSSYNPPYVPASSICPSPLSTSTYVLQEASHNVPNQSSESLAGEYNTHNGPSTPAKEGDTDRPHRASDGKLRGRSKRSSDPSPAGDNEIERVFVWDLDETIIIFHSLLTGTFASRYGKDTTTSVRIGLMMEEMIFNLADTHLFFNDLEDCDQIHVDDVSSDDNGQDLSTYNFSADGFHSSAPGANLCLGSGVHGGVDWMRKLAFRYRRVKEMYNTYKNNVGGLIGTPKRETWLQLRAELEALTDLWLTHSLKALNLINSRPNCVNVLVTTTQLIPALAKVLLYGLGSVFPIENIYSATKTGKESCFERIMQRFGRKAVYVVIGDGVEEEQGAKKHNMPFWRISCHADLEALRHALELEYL
# Target sequence (Q15475 whole entry, looked up): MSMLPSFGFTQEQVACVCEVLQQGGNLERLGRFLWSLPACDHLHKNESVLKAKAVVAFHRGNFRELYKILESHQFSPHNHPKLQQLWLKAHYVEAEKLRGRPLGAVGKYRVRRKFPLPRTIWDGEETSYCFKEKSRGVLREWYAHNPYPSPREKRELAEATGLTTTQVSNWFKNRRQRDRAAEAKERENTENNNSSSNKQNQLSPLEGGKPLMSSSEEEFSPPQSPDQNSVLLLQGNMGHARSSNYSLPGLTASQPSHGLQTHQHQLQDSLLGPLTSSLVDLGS
#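 GST-Six1 + His-Eya2 (5X stock: 250/500 nM); Tris pH 8.0, 300 mM NaCl, 0.05% BSA, 0.02% Tween 20; GSH donor/Ni acceptor beads; 1 h 37 °C dark; AlphaScreen readout.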
# TDP1 cell noCPT: qHTS for Inhibitors of human tyrosyl-DNA phosphodiesterase 1 (TDP1): qHTS in cells in absence of CPT. DT40 Tdp1-/- hTDP1 cells, no CPT, ATP luminescence, 48 h. AID 686978, 2013. Potency, µM (top dose mostly 46.2 µM), for inactives: at the top dose activity change, negative = growth inhibition, usual class: inhibitors. hit rate 15% among 420,000; also: potency is read from the fitted curve at half-maximal effect; nearly all actives have a fitted effect of over 55% in size
#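 A cellular qHTS used chicken DT40 cells lacking endogenous Tdp1 but carrying stably transfected human TDP1. Compounds were applied without camptothecin, and cell growth kinetics were judged by ATP-dependent luminescence after ≥48 hr.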
# IL1B secr inh: qHTS for Inhibitors of Inflammasome Signaling: IL-1-beta AlphaLISA Primary Screen | THP-1 LPS/ATP IL-1B secretion, AlphaLISA, 16 h; stronger effect = lower value | activity change, % at 57.5 µM | hit rate 4.7% among 360,000 | AID 743279, 2014; in the data active = activity change below about -50%; inconclusive = mostly about -30% to -49%
#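 Secreted IL-1B measured by AlphaLISA bead assay after 16 h compound exposure of THP-1 cells; compounds (final up to 57.5 uM) added 1 h before LPS (250 ng/mL) and ATP (1.25 mM) stimulation; lower signal means less secretion.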
# An asterisk follows results filed as active; ? = inconclusive; · = no result shown; [ ] = another dose, or the depositor's remark. In the library only some 18% were active in any assay of this set; here they are far more common. Unless noted, calls follow the shape of the dose curve; as a rule, active = well fitted curve in the direction sought with a large enough effect; inconclusive = small, poorly fitted or top-dose-only effect, or another doubt; inactive = no such curve, though single readings can be large; an effect the other way counts as inactive or inconclusive. % is scaled to controls: 0 for no effect and ±100 for the full control effect.
SMILES,TDP1 cell CPT,CtBP-E1A inh,TDP1 block,Six1-Eya2 inh,TDP1 cell noCPT,IL1B secr inh
Cc1ccc(-c2nnc3n2N=C(c2ccc(Br)cc2)CS3)cc1,23.1µM*,-8.9,6.1%,-0.8,?,-19.6
Cc1ccc(C)c(OCC(=O)Nc2nc3ccc([N+](=O)[O-])cc3s2)c1C,?,4.4,3.1%,-0.7,?,17.3
CC1(C)CC2CN(C(=O)Cc3ccccc3)C(C)(C2)C1 (configuration not stated),?,·,4.9%,14.1,16.4µM*,-2.0
O=C(NC1=C(Nc2ccc(F)cc2)C(=O)c2ccccc2C1=O)c1ccc(Cl)cc1,20.6µM*,-22.1,1.8%,?,?,29.7
S=C1NC[C@H](c2ccccc2)N1CCCCC1CCCCC1,?,-1.3,5.0%,-4.6,?,21.5
Cc1ccc(C)c(NC(=O)c2cnn(-c3ccc(F)cc3F)c2C2CCNCC2)c1,20.6µM*,·,-1.1%,·,9.2µM*,·
Cc1ccc(-n2nc(C)c(C3(O)C(=O)N(C(C)C)c4ccccc43)c2N)cc1 (configuration not stated),10.3µM*,-2.4,-0.6%,0.0,11.6µM*,8.1
CSc1ccccc1OCc1cc(C(=O)N2CCCC2c2nonc2C)no1 (configuration not stated),23.1µM*,-6.7,0.7%,-1.8,20.6µM*,-29.4
COc1ccc(NS(=O)(=O)c2ccc3[nH]c4c(c3c2)CCCC4)cc1OC,13µM*,·,9.5%,·,14.6µM*,·
Cc1nn(-c2ccccc2)c2c1C1(C(=O)N(C(C)C)c3ccccc31)C(C#N)=C(N)O2 (configuration not stated),9.2µM*,-3.0,4.8%,-6.8,16.4µM*,1.1
Nc1cccnc1Sc1ccc([N+](=O)[O-])cn1,20.2%,-17.9,7.9%,-0.6,-0.5%,-17.2
CN(Cc1ccccc1)Cc1nc2c(c(=O)n(C)c(=O)n2C)n1CCCc1ccccc1,18.4µM*,5.1,5.2%,-3.4,15.8µM*,-24.1
Cc1ccc(-c2nn(C)c(=O)c3ccccc23)cc1CN1CCOCC1,-15.7%,1.8,5.9%,-0.8,?,11.5
COc1ccc(-c2noc(C3CCCN(S(=O)(=O)c4cccc(Cl)c4C)C3)n2)cc1OC (configuration not stated),?,1.0,1.0%,-0.1,?,15.3
Cn1c(C(=O)NCc2ccc(F)cc2)cc2cc(S(=O)(=O)N3CCCCC3)ccc21,23.1µM*,·,8.1%,·,11.6µM*,·
COc1ccccc1CCC(=O)Nc1nccs1,-16.9%,0.2,·,-2.3,?,-5.7
O=C(NCCc1ccccc1)c1cnc2ccccc2n1,?,-2.5,·,2.3,-17.9%,7.5
COc1ccc(-c2nc3ccccc3n3c(-c4ccccc4)c4c(=O)n(C)c(=O)n(C)c4c23)cc1,0.6%,·,1.1%,·,-18.9%,·
Cc1ccc(CNC(=O)C2CCN(C(=O)N3CC(C)Oc4ccc(Cl)cc43)CC2)cc1 (configuration not stated),?,·,9.1%,·,18.4µM*,·
CC(=O)N1CCN(Cc2nc3cc([N+](=O)[O-])ccc3n2C)CC1,6.51µM*,·,·,6.0,?,7.1
COc1cc(/C=N/NC2=NS(=O)(=O)c3ccccc32)cc(OC)c1OC,20.3%,1.4,·,-0.3,-9.8%,15.7
CCCN1CNc2c(c(=O)[nH]c(=S)n2CCCc2ccccc2)C1,?,·,0.0%,·,12.6µM*,·
O=C(O)c1ccc(S(=O)(=O)N2CCC3(CC2)CC(=O)c2ccccc2O3)cc1,2.1%,-3.6,-0.9%,8.7,-0.4%,-1.2
Cc1ccc(-n2nnnc2SCC(=O)NCC2(N3CCCCC3)CCCCC2)c(C)c1,-23.0%,-7.1,-0.9%[56.1 µM],-0.7,-9.7%,-57.3*
CC1CCC(C(C)C)C(OCC(O)C[N+]2(C)CCCCC2)C1 (configuration not stated),?,0.0,3.6%,6.2,11.6µM*,0.0
SMILES,TDP1 cell CPT,CtBP-E1A inh,TDP1 block,Six1-Eya2 inh,TDP1 cell noCPT,IL1B secr inh
CN(Cc1ccc(F)cc1)C(=O)C(c1ccccc1)c1ccccc1,-26.9%,10.4,·,4.8,?,?
Oc1ccc(-c2[nH]ncc2-c2cnn(-c3ccccc3)c2)c(O)c1,5.2%,-1.1,6.5%,-15.7,0.6%,-15.9
CCc1cc2c(=O)c(-c3nc4ccccc4n3C)coc2c(CN2CCC(C)CC2)c1O,?,4.7,·,5.4,6.51µM*,54.8
CC1CN(S(=O)(=O)c2ccc(C(=O)N(CCCN(C)C)c3nc4cc5c(cc4s3)OCCO5)cc2)CC(C)O1 (configuration not stated),-26.7%,-0.2,·,-8.0,-26.3%,?
COc1ccc(-c2c3c(=O)n(C)c(=O)n(C)c3cn2N2CCOCC2)cc1,-17.7%,-5.7,2.6%,-10.1,?,-7.1
O=C(NCCc1ccccc1)c1nc(-c2cccs2)no1,-5.9%,-12.3,0.0%,12.1,-10.1%,-8.0
CCOC(=O)c1ccc(NC(=O)CC2C(=O)N(c3ccc(F)cc3)C(=O)N2Cc2cccnc2)cc1 (configuration not stated),18.4µM*,·,2.8%,·,14.6µM*,·
Cc1ccc(-n2nc3c(=O)n(CCCC(=O)NCc4ccc(F)cc4)nc(C)c3c2C)cc1,?,·,3.7%,-16.4,?,-8.0
COCCNC(=O)C(OC(=O)c1ccco1)c1ccccc1OC (configuration not stated),-3.5%,9.6,2.9%,4.0,-5.4%,9.6
CC(C)(C)c1ccc(OCCC(=O)NNC(=O)c2ccccc2)cc1,-17.1%,-16.5,3.3%,-3.8,?,-9.1
C[C@H](O)[C@@H]1CN2CCc3c([nH]c4ccc(-c5ccc6c(c5)OCO6)cc34)[C@@H]2C[C@@H]1N(C)C(=O)Nc1ccc(F)cc1,2.91µM*,-21.9,·,-29.2,5.17µM*,-10.5
c1ccc2[nH]c(SCc3cscn3)nc2c1,-28.0%,-0.3,6.8%,-0.4,?,?
CCCCn1nc2cc(C(=O)NCc3ccco3)ccc2c1OCC,5.7%,·,6.2%,-3.9,-7.9%,-9.0
CC1(C)CC(=O)C=C(c2ccc(COC(=O)/C=C/c3ccccc3)cc2)C1=O,?,-16.8,·,-16.2,20.6µM*,17.9
O=C(Nc1nnc(S(=O)(=O)N2CCCc3ccccc32)s1)c1ccccc1,?,·,5.2%,·,?,·
